Screening results deposited in PubChem BioAssay by National Center for Advancing Translational Sciences (NCATS).
Pf Dd2 inh = blocks in vitro growth of P. falciparum Dd2 | P. falciparum Dd2 growth, SYBR Green, 72 h | Potency, µM (titrated, usually from 28.9 µM), without a hit: top-dose activity, negative = inhibition, actives largely listed as inhibitors | 120,000 compounds, 4.3% hits; active = well fitted inhibition curve with a large enough effect;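 also: plate controls were DMSO vehicle for no effect and reference drug for full effect; nearly all actives have a fitted effect of over 65% in size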
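Readout: SYBR Green fluorescence, 485 nm excitation, 535 nm emission, after ~16 h lysis at 37C. Before that, Dd2-infected red cells (2.5% hematocrit) grew 72 h with compound, 29 uM top final concentration.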
Starred values were filed as active, the others as inactive; i = inactive; [ ] = another dose, or the depositor's remark. The full list was thinned out, with hits kept by preference. Potency is read from the fitted curve at half-maximal effect.

SMILES	Pf Dd2 inh
Cc1cccc(N2CCN(C(=O)c3ccc4c(Cl)c5c(nc4c3)CCCC5)CC2)c1C	11µM*
O=C(NC1CCc2nnc(C3CC3)n2CC1)c1ccoc1 (centres undefined)	i
Cc1nn2c(c1-c1ccccc1C(N)=O)N(C(=O)Cc1cccc(F)c1)CCC2	13%[44.1 µM]
COCCNc1ncccc1-c1noc([C@@H]2CCCN2Cc2cc(OC)c(OC)c(OC)c2)n1	-1%
COCCNC(=O)C[C@@H]1C[C@H]2O[C@H](CNCc3cnccc3C(F)(F)F)[C@@H](O)[C@H]2O1	2%[44.1 µM]
O=c1oc2c(CN3CCCC3)c(O)ccc2cc1-c1ccccc1	11µM*
CCOC(=O)CCNC(=O)N1CCCCCCNC(=O)[C@@H]2C[C@@H](c3nc(-c4cccnc4)no3)C[C@@H]21	i
CCn1ncc(N2CCCC(CC(=O)NCc3ccc(C)c(C)c3)C2)cc1=O (centres undefined)	i
Cc1ccc(-c2nnc(Nc3ccc(O)cc3)c3ccccc23)cc1S(=O)(=O)NCC1CCCO1 (centres undefined)	5µM*
CCOCCCNC(=O)N1CCOc2ccc(CN3CCc4ccccc4C3)cc2C1	-5%
Cn1ccc2cc(-c3ccc4c(n3)c(=O)ncn4CC3CC3)ccc21	i
Cc1ccc(-n2c(=O)c3cccnc3n2CC(=O)Nc2cc(C)cc(C)c2)cc1	-11%
COc1ccccc1NC(=O)c1sc2nc3c(cc2c1N)CCCCCC3	i
COc1ccc(C(=O)Nc2nc3c(s2)CCCC3)cc1Cl	-25%
COc1ccc(OC)c(CNC(=O)C2Cn3cccc3C(=O)N2CC(C)C)c1 (centres undefined)	i
COCCO[C@H]1C(=O)N(C2CCN(C(=O)c3ocnc3C)CC2)[C@H]1c1ccncc1	-7%
CS(=O)(=O)N(C1CC1)C1CCOC2(CCN(C(=O)c3cc(F)ccc3F)CC2)C1 (centres undefined)	-24%
CCN(CC)S(=O)(=O)NC1CCCN(CCCc2ccccc2)C1 (centres undefined)	-2%
O=C(Cc1cccnc1)N1CCC(N2C(=O)C(OCC3CC3)C23CCCCC3)CC1 (centres undefined)	-28%
O=c1c(S(=O)(=O)c2ccccc2)cn(Cc2cccc(F)c2)c2cc(N3CCCC3)c(F)cc12	-14%
COc1cccc(OCCCCn2c(-c3ccc(Cl)cc3)nc3ccccc3c2=O)c1	10µM*
Cc1nc2c(c(-c3ccc(Cl)cc3)n1)CCN(C(=O)C(C)(C)C)CC2	i
COc1cccc(NC(=O)c2sc3nc(C)c(C(=O)Nc4ccc(C)cc4C)c(-c4sccc4C)c3c2N)c1	2.2µM*
c1ccc(-c2nc(-c3cnccn3)no2)c(OC2CCNC2)c1 (centres undefined)	i
CCCNC(=O)C(NC(=O)c1cccc(OC)c1)C1CCN(C(=O)c2cccc(OC)c2)CC1 (centres undefined)	-4%
SMILES	Pf Dd2 inh
Cc1oc2c(c1C(=O)N(C)C)CN(C(=O)CCc1ccccc1)CC2	6.3µM*
Cc1ccc(C)c(NC(=O)CN2C(=O)C3(SCC(=O)N3c3ccc(C)c(C)c3)c3ccccc32)c1 (centres undefined)	11µM*
CC(c1cccs1)N(C)Cc1ccc(OC(F)(F)F)cc1 (centres undefined)	8%[44.1 µM]
CCc1ccc(CN2CC3ON=C(C(=O)O)C3C2)cc1 (centres undefined)	18%[44.1 µM]
CN(CC(O)COc1cccc(CNCCc2ccc(F)cc2)c1)C1CCCCC1 (centres undefined)	4µM*
Cc1cnn(CCC(=O)N2CCCCCCNC(=O)CC2)c1	1%
CCOC(=O)c1ccc2c(c1)N(Cc1cc(C)ccc1C)C(=O)c1ccccc1S2(=O)=O	i
COc1ccc(-c2noc(-c3nc(C(C)C)no3)n2)cc1	9%
Cn1nc(-c2ccccc2F)c2cc(C(=O)NCc3cccc(Cl)c3)sc21	-8%
Fc1ccc(F)c(CN2CCC(Oc3ccccc3-c3nc(C4CCOCC4)no3)C2)c1 (centres undefined)	4.5µM*
CCNC(=O)N(C1CC1)C1CCOC2(CCN(C(=O)Cc3cccc(C)c3)CC2)C1 (centres undefined)	1%
O=C1NC2(CCCN(C(=O)c3cccnc3)C2)COc2ccccc21 (centres undefined)	i
COc1ccccc1C(=O)N1CCC2(CCCCO2)CC1	-7%
O=C(NCCc1cccc(F)c1)C1CC(=O)N(c2n[nH]c3ccccc23)C1 (centres undefined)	-17%
COc1ccc(Nc2cc3c(cn2)NCCN(Cc2ccccc2)C3)cn1	i
CC(C)NC(=O)CCC[C@@H]1[C@H]2CCCN3CCC[C@@H](CN1C)[C@@H]23	7%
COc1ccc(N2CCN(C(=O)c3noc4c3CCCCC4)CC2)cc1	49%
N[C@H]1CN(S(=O)(=O)c2ccc(OC(F)F)cc2)C[C@@H]1C1CC1	5.6µM*
O=C1CC2(CCN(C(=O)c3ccccn3)CC2)Oc2ccccc21	-18%[44.1 µM]
COc1ccc(-c2ccnc3nc(CCc4ccc(OC)c(OC)c4)nn23)cc1	-12%
CCOCCCNC(=O)CN1CC2CC(C1)[C@H]1CCCC(=O)N1C2 (some centres undefined)	-5%
O=[S+]([O-])(Nc1nncs1)c1ccc2c(c1)OCCN(Cc1cncc(F)c1)C2	i
O=C1CCN(C(=O)CC2CCCC2)CCCC(c2nc(-c3ccccc3)no2)CCN1 (centres undefined)	-28%
CCCCN1CC(Oc2ccccc2C(=O)NC2CC2)C1	-19%
COCCNC(=O)C1c2ccccc2C(=O)N(Cc2ccccc2)C12CCCC2 (centres undefined)	-3%
SMILES	Pf Dd2 inh
Cc1ccc(-c2ncc(C(=O)Nc3cc(F)ccc3F)c(-c3ccncc3)n2)cc1	-16%
CCc1ccc(NC(=O)Cn2c(N3CCN(c4ccccc4)CC3)nc(C)cc2=O)cc1	i
COc1ccc(-c2nn(-c3ccccc3)cc2CN2CCC(CO)CC2)c(F)c1	i
CC1(C(=O)N2C[C@@H](Oc3cccnc3)C[C@H]2C(=O)N2CCCC2)CCCCC1	i
CN(CCNC(=O)CCC[C@H]1NC[C@@H]2CC1CN(Cc1ccccc1)C2)C1CCCCC1	-13%
NC(=O)C1(C(=O)N2CCC(n3nccc3NC(=O)c3ccccc3)CC2)CC1	-1%
COc1ccccc1CNC(=O)C(C)C1CCOCC1 (centres undefined)	16%
Cc1ccc(NC(=O)C2CC(=O)N(c3n[nH]c4cccc(F)c34)C2)cc1 (centres undefined)	8%
c1ccc(OCc2cc(CC3(NC4CCC4)COC3)no2)cc1	-18%[44.1 µM]
COC[C@H]1NC(=O)CC[C@H]1C(=O)Nc1ccc2c(c1)OCCO2	10%
O=C(NCc1ccc(F)cc1)c1ccc2c(c1)N(Cc1ccc(F)cc1Cl)C(=O)CS2	i
Cc1ccc(C(=O)N2C(C(=O)N3CCCC3)COC23CCN(C(=O)c2ccc(F)cc2)CC3)cc1 (centres undefined)	-16%
O=C(c1ccccc1)N1CCOCC12CCN(Cc1ccc3[nH]ccc3c1)CC2	-7%[44.1 µM]
O=C(CCn1cnc2ccccc21)N1CCn2nc(Cc3ccccc3)cc2C1	-15%
Cn1cnc(S(=O)(=O)N2CCC[C@H](n3c(=O)n(C)c4cccnc43)C2)c1	-2%
